Test results published in the supplement of paper PMC3334620.
In all, about 33,000 sequences were measured (“E-score (-0.5 to 0.5)”: median about -0.04, highest 2% from about 0.36 on). The entries come from a sample that favours the highest values as a whole.

molecular target: T1, Hmlalpha2 (UniProt P0CY09); test: PBM E-score (8-mer binding enrichment) (E-score (-0.5 to 0.5)); higher = stronger / more preferred TF binding; details: protein concentration: 200 nM; construct: GST-full length
T1 sequence: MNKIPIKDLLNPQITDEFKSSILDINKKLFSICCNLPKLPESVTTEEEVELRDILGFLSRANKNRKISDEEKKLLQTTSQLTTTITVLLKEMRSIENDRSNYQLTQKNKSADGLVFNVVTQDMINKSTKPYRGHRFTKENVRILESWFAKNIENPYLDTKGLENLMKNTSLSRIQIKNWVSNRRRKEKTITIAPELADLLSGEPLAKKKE
Summary of the method: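 For each ungapped eight-base word taken together with its reverse complement, the Universal PBM Analysis Suite assigned an E-score. Binding data came from GST-tagged yeast transcription factors, applied at about 100-200 nM, on universal all-10-mer Agilent arrays made double-stranded by primer extension. Fluorescent anti-GST marked bound protein, and scans were normalised with masliner.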

Sequence	PBM E-score
GATTAAAC	0.155
ACACGATC	0.426
CGTAGAAA	0.31
ACATGTGG	0.312
ATAATACG	0.239
ATGTTATG	0.425
CATGTCGG	0.265
CTCCAGGC	-0.185
GATTACAC	0.483
GGCGTGTA	0.464
ACATGAAA	0.302
CAAGATGA	-0.0169
GCTCAGAA	-0.0102
GGCCATGA	-0.217
ACCTAGCC	-0.205
ATAACACA	0.439
CTGACTCA	-0.179
ATACATGA	0.465
CCAACCTC	-0.128
AATGTTGA	0.256
ACCCCCGA	-0.0909
CATGTAGA	0.472
AGTTAACA	0.392
AACTGCGT	0.257
CGTAACAA	0.228

Sequence	PBM E-score
AGCACGCT	0.00597
CTTTCTTC	-0.09
TACATACA	0.443
GCGCATGA	-0.252
CCCCCTAC	-0.279
TACGTCGA	0.0708
CACTACAC	0.394
CCATGTGC	0.0482
GCTTAACC	-0.00807
AGCACGAA	0.167
GTTACGTA	0.293
AGACATGC	0.171
GCATGTGA	0.263
ATATGCCC	-0.274
ACACACGG	0.277
ACGTGTTG	0.415
TCAGGAGA	-0.123
ATGCCTAC	-0.224
ACATGTAG	0.459
ACACAGCG	0.424
AAGGGATC	-0.156
AACGCATG	0.248
ACACAACG	0.377
GTGGCCCA	-0.191
AATCATGT	0.409

Sequence	PBM E-score
TCGTGTCA	0.395
AGAACACA	0.268
AAATGTTG	0.0925
ACTATCTG	-0.156
GATTACTA	0.213
ATAGATTA	0.151
CGCGTTAA	0.427
ATGTGTAC	0.372
CTACAGCC	-0.113
CCGCTCCC	-0.362
CTTTTGCA	0.105
AACACTAT	0.231
CGGACGGA	-0.198
ATTAAAAA	0.249
CCACCAGG	-0.268
GTACATGA	0.426
ACGCTCCT	0.0508
AAATTTAG	0.0397
ATAACATC	0.327
GTATGCCA	-0.254
CTCGTCAC	-0.0377
GGAGGCTA	-0.325
AAGTAGGC	-0.0798
GAGGCAGA	-0.265
ATGTCGGA	0.0661

Sequence	PBM E-score
AGAGCTCC	-0.252
CGCTGAGA	-0.139
ACGTCCCT	0.163
CTTGAAAC	-0.111
GGAAGGTA	-0.132
GCTAAGGA	-0.195
ACCCTGAT	-0.3
AGCTAACG	0.117
AAACGTGA	0.168
AAAATACA	0.334
GAATGTTA	0.287
ATGTACAG	0.289
CCTAGGCG	-0.303
ATTCTGCA	-0.0444
CCCGGTGA	-0.242
CTTGGCAA	-0.143
AACACGGG	0.387
AACATTAC	0.332
CAGTGTTA	0.212
ATTGTACA	0.403
AGTAGTCA	-0.00856
CTTAAAAC	0.201
AAGGAGCA	-0.237
CTACGTTA	0.316
ACAACATC	0.263

Sequence	PBM E-score
AAAGATTC	0.196
GTGTAAAA	0.467
CTTTTCAC	0.0898
GTCTCCAC	-0.178
GACACAAC	0.264
AGTAAAAA	0.196
AGCATGTG	0.22
CCGTGTCC	0.0408
CTGTTCTA	0.102
CTAATACA	0.342
CACATATA	0.311
AACACGTA	0.41
CCATTCGA	-0.0609
CGCGTAAC	0.342
AACAGGTG	0.184
CCCAAAGA	-0.0661
AGGGCCCA	-0.239
ACATTTAC	0.348
AGGAAAGG	-0.238
AATACACT	0.326
AAGCATGT	0.377
AACACCGA	0.193
ACTGTGTC	0.174
CAAACATA	0.118
CCACACGG	-0.0191

Sequence	PBM E-score
ACAGAAAT	0.107
ATATGTTA	0.384
ATTACGTC	0.321
GCGTGTAC	0.427
GGTTAACA	0.412
TGATGCAA	0.0282
AACACGAT	0.439
AACGTAAA	0.325
ACACAACT	0.317
ATTAGTAA	0.206
GCTGTTAC	-0.0161
ACTACACA	0.406
TTGTAAAA	0.392
ATGTCAAG	0.305
ACACGTCA	0.317
CAATGTAA	0.435
CGTATGTA	0.356
ACTTAACA	0.388
GTGATCAC	-0.229
AACACGAG	0.377
AACCCTGG	-0.204
AAAACACT	0.148
GGTAAACA	0.333
AATCTGAA	0.102
AGATGGTG	-0.0243

Sequence	PBM E-score
GTTGAGCA	0.111
ACATGGCC	0.417
ACAACACT	0.248
GAGAATAC	0.242
AAGGTCCG	-0.108
ACATGTCT	0.305
GAATAACC	-0.0464
CCTTGGGC	-0.362
ACCACGGT	-0.134
ATCGCGTC	0.216
CATGTCGA	0.386
AAGTACAT	0.383
ATGTATGA	0.296
GATAACAA	0.324
AACATCTG	0.128
GCTGAATA	0.0885
ACTTAGAT	0.132
ACGACCCC	-0.127
CGCGTAAA	0.454
CGAATACC	-0.0493
CTTTGTAA	0.414
CCCATGGA	-0.1
